Compound activity from PubChem.
pPAFAH inh – pPAFAH enzyme inhibitors, primary screen, biochemical, fluorescence polarization, human; recombinant pPAFAH, FP-rhodamine probe fluorescence polarization; inhibition, % at 3.39 µM; actives 1.5% (n = 330,000);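 active means inhibition above the mean inhibition across the screen plus 3 SD, cut at about 25% in these data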;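 further: inhibitors block binding of the rhodamine activity-based probe so polarization drops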
Fam108B counter – mouse Fam108B serine hydrolase inhibitors, primary screen, counter-screen for RBBP9 inhibitor project, biochemical, fluorescence polarization; recombinant Fam108B, FP-Rh probe fluorescence polarization; inhibition, % at 9.51 µM; actives 0.33% (n = 300,000);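 active means inhibition above the screen mean inhibition plus 3 SD, computed separately per campaign, cut at about 18% in these data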;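 further: inhibitors lower polarization as less probe binds the enzyme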
PME-1 inh – PME-1 inhibitors via competitive probe labeling, primary screen, biochemical, fluorescence polarization, FP-Rh probe, HTS; Protein phosphatase methylesterase 1 (Homo sapiens), Q9Y570; recombinant PME-1; inhibition, % at 5.9 µM; actives 0.53% (n = 320,000); AID 2130, 2009;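 active means inhibition above the campaign mean of all compounds plus 3 SD, cut at about 26% in these data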;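 further: competitive labeling of PME-1 active site by serine hydrolase directed probe; inhibitors block probe labeling so polarization falls and inhibition rises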
Target sequence (Q9Y570 whole entry, looked up): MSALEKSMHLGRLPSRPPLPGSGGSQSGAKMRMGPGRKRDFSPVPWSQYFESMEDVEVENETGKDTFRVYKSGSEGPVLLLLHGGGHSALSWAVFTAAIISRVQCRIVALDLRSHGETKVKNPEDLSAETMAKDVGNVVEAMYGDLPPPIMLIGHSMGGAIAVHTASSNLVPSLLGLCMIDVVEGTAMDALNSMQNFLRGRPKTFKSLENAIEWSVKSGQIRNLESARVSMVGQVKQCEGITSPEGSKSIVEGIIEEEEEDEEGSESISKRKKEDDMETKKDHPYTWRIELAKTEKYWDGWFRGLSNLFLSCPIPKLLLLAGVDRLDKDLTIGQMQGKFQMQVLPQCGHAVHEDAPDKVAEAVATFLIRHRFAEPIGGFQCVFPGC
PAFAH2 inh – PAFAH2 enzyme inhibitors, primary screen, biochemical, fluorescence polarization, human | recombinant PAFAH2, FP-rhodamine activity probe | inhibition, % at 3.39 µM | actives 0.99% (n = 340,000);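 active means inhibition above the mean over all tested compounds plus 3 SD, cut at about 30% in these data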;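 further: inhibitors block probe labeling of enzyme so polarization drops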
PAFAH1B2 FP inh – PAFAH1B2 enzyme inhibitors, primary screen, biochemical, fluorescence polarization, human | Platelet-activating factor acetylhydrolase IB subunit alpha2 (Homo sapiens), P68402 | recombinant PAFAH1B2, FP-rhodamine activity probe | inhibition, % at 3.39 µM | actives 1.2% (n = 340,000);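 active means inhibition above the mean of all tested compounds plus 3 SD, cut at about 24% in these data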
PAFAH1B3 inh – PAFAH1B3 enzyme inhibitors, primary screen, biochemical, fluorescence polarization, human; Platelet-activating factor acetylhydrolase IB subunit alpha1 (Homo sapiens), Q15102; recombinant PAFAH1B3, FP-rhodamine probe; inhibition, % at 3.39 µM; actives 0.28% (n = 340,000); AID 492972, 2010;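 active means inhibition above the screen-wide average of all tested compounds plus 3 SD, cut at about 25% in these data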
PAFAH2 FP conf – PAFAH2 enzyme inhibitors, confirmation, biochemical, fluorescence polarization, human; shares compounds with PAFAH2 inh; actives 65% (n = 2,300); AID 493030, 2011; recombinant PAFAH2, FP-rhodamine activity probe; inhibition, % at 3.39 µM;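 active means mean inhibition over three repeats above a set limit taken from the earlier primary screen, cut at about 30% in these data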;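 further: inhibitor blocks binding of rhodamine activity probe so polarization falls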
Hits are given with their value; 0 = inactive; - = no result given. Shown are actives, neighbours in structure and some others; about 2.8% of the full set was active somewhere.

SMILES	pPAFAH inh	Fam108B counter	PME-1 inh	PAFAH2 inh	PAFAH1B2 FP inh	PAFAH1B3 inh	PAFAH2 FP conf
CCOC(=O)Cn1c(=S)[nH]c2c(oc3ccc(Cl)cc32)c1=O	0	0	0	0	0	0	-
CCOc1ccc(S(=O)(=O)/N=C(/Nc2ccc(S(N)(=O)=O)cc2)c2ccccc2)cc1	0	-	-	44.5	0	0	0
O=C(Nc1cccc(F)c1)N1CCCCCC1	0	0	0	0	0	0	-
Cc1sc2nc(SCC(=O)Nc3cccc(S(N)(=O)=O)c3)[nH]c(=O)c2c1C	0	-	-	35.3	0	0	0
COc1ccc(/C=C/C(=O)OCC(=O)NCCC2=CCCCC2)cc1S(=O)(=O)N1CCOCC1	0	0	0	64.6	0	0	44.2
COc1ccc(CN2C(=O)c3ccccc3C2=O)cc1C(=O)OCC(=O)NC1CCCCC1	0	0	0	51.5	0	0	45.2
CCN(CC)S(=O)(=O)c1ccc(/C=C/C(=O)OCC(=O)NNC(=O)c2ccc(OC)cc2)cc1	0	-	0	43.2	0	0	0
COc1ccc(CC(=O)OCC(=O)Nc2cccc(C(C)=O)c2)cc1OC	-	-	-	0	0	0	-
O=C(COC(=O)/C=C/c1ccccc1)NCCC1=CCCCC1	0	0	0	45.6	0	0	44.4
CC1CCC(C(C)C)C(OC(=O)COC(=O)c2ccc(N)cc2)C1 (configuration not stated)	0	0	0	53	0	0	34
c1ccc(Cc2cc[n+](Cc3ccccn3)cc2)cc1	0	0	0	0	0	0	-
Cc1cccc2cc(C#N)c(SCC(=O)Nc3ccccc3N3CCOCC3)nc12	0	0	0	0	0	0	-
COc1ccc(/C=C/C(=O)OCC(=O)Nc2cccc(S(=O)(=O)NC3=NCCCCC3)c2)cc1	0	-	-	68.2	0	0	50.2
O=C(CCc1ccccc1)Nc1ccccc1C(=O)NCc1ccco1	0	0	0	29.7	0	0	29.9
CCOC(=O)N1CCN(C(=O)c2ccccc2NC(=O)c2ccc(Br)cc2)CC1	0	0	0	43.7	0	0	0
CC(OC(=O)CNS(=O)(=O)c1ccc(C#N)cc1)C(=O)Nc1cccc(C#N)c1 (configuration not stated)	0	0	0	0	0	0	-
COc1ccccc1NS(=O)(=O)c1ccc2c(c1)CCN2C(=O)CCC(=O)O	0	0	0	0	0	0	-
COc1ccc(C(=O)OCC(=O)Nc2cccc(C(C)=O)c2)c(OC)c1OC	0	0	0	83.0	0	0	85.9
COC(=O)c1cccc(NS(=O)(=O)c2cccs2)c1C	0	0	0	0	0	0	-
O=C(COC(=O)CCc1nc2ccccc2s1)Nc1ncc(Cl)cc1Cl	0	0	0	0	0	0	-
O=C1NCCOC(=O)[C@H](Cc2ccc(F)cc2)C/C=C\C[C@@H]1CC(=O)N(CCO)Cc1ccccc1	0	-	-	0	0	0	-
COc1cc(/C=C/C(=O)OCC(=O)N2CCCc3ccccc32)ccc1O	0	-	-	51.4	0	0	41.2
O=C(COC(=O)/C=C/c1cccc(Br)c1)NC1CC1	0	-	0	31.9	0	0	0
O=C(CNC(=O)c1ccc(Br)o1)Nc1cccc(S(=O)(=O)N2CCOCC2)c1	0	0	0	0	0	0	-
CCOC(=O)c1ccccc1NC(=O)CSc1nnnn1C1CCCCC1	0	0	0	0	0	0	-
CCOC(=O)c1c(C)[nH]c(C(=O)OCC(=O)Nc2cc(C)c(Cl)cc2OC)c1C	0	0	0	0	0	0	-
COc1ccc(CNC(=O)Cn2cnc3c(NCc4ccccc4)ncnc32)cc1	0	-	-	0	0	0	-
COC(=O)c1ccc(-n2c(C)cc(C(=O)CSc3cccc[n+]3[O-])c2C)cc1	0	0	0	0	0	0	-
Cc1ccc(C(=O)c2ccc([N+](=O)[O-])cc2)cc1	0	0	0	0	0	0	-
Cc1ccn(CC(=O)N/N=C/c2cc([N+](=O)[O-])ccc2O)n1	0	0	0	0	0	0	-
